# Assay results as given in PubChem BioAssay (NCATS).
# Records with an inconclusive call do not appear. A call without a number means that no potency is given here. Active and inactive are the calls of the source. Calls follow the shape of the dose curve; as a rule, active = well fitted inhibition curve with a large enough effect; inconclusive = small, poorly fitted or top-dose-only effect; inactive = flat fitted curve, though single readings scatter.
# Target: Phospholipid hydroperoxide glutathione peroxidase GPX4 (Homo sapiens) (UniProt P36969)
# Sequence (P36969 whole entry, looked up): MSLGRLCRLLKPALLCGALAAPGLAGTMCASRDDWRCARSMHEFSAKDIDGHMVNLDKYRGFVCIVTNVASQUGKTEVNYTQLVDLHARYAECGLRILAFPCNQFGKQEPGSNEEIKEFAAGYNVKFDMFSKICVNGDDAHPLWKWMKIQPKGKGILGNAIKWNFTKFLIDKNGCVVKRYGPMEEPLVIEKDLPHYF
# Test: Primary qHTS Assay for Inhibitors of Recombinant Selenoprotein Glutathione Peroxidase 4 (GPX4) (AID 1845192); also: nearly all actives have a fitted effect of over 65% in size
# Details: recombinant GPX4, GR-coupled NADPH fluorescence, 15 min; series mostly up to 50 µM
# In short: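 Steps: GPX4 plus compound, 30 min RT; add GR/GSH/NADPH master mix; start with cumene hydroperoxide; read 340/450 nm fluorescence at 0 and 15 min. Finals were 200 nM GPX4, 1 mM GSH, 0.5 mM CHP, 0.5 mM NADPH, 100 nM GR.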
row,SMILES,Potency
1,CC(C)NCC(O)COc1ccc(CCOCC2CC2)cc1 (centres undefined),inactive
2,CC1(CN2CCC(n3c(=O)[nH]c4ccccc43)CC2)OCc2ccccc2-n2cccc21 (centres undefined),inactive
3,Cc1ccccc1N1C(=O)c2cc(S(N)(=O)=O)c(Cl)cc2NC1C (centres undefined),inactive
4,Cn1c(=O)c2[nH]cnc2n(C)c1=O,inactive
5,N[C@@H](Cc1c[nH]c2ccc(O)cc12)C(=O)O,inactive
6,CN(CCOc1ccc(NS(C)(=O)=O)cc1)CCc1ccc(NS(C)(=O)=O)cc1,inactive
7,O=C(c1ccc(OCCN2CCCCC2)cc1)c1c(-c2ccc(O)cc2)sc2cc(O)ccc12,inactive
8,CN1CCC(=C2c3ccccc3C=Cc3ccccc32)CC1,inactive
9,CC12CC3CC(C)(C1)CC(N)(C3)C2,inactive
10,Cc1cc(C(C)(C)C)cc(C)c1CC1=NCCN1,inactive
11,O=C(C1CCCCC1)N1CC(=O)N2CCc3ccccc3C2C1 (centres undefined),inactive
12,COc1ccc2c(c1)c(CC(=O)O)c(C)n2C(=O)c1ccc(Cl)cc1,inactive
13,Clc1ccc(C(c2ccccc2Cl)C(Cl)Cl)cc1 (centres undefined),inactive
14,CCC1(c2ccccc2)C(=O)NCNC1=O,inactive
15,CN1CCN2c3ccccc3Cc3ccccc3C2C1 (centres undefined),inactive
16,C[C@@H]1CC(=O)NN=C1c1ccc(NN=C(C#N)C#N)cc1,inactive
17,COc1ccc(CCN(C)CCCC(C#N)(c2ccc(OC)c(OC)c2)C(C)C)cc1OC (centres undefined),inactive
18,CN1CCC(=C2c3ccccc3CC(=O)c3sccc32)CC1,inactive
19,CN1C2CCC1CC(OC(=O)C(CO)c1ccccc1)C2 (centres undefined),inactive
